# HPGD inh = HPGD (human) dehydrogenase inhibition. P15428. purified HPGD, NADH fluorescence kinetic, PGE2 substrate. Potency, µM, inactives show at the top dose activity change, negative = inhibition, hits mostly inhibitors. 4.3% of 150,000 active; active = well fitted inhibition curve with a large enough effect, not every such curve was filed as active; inconclusive = small, poorly fitted or top-dose-only effect, or another doubt; inactive = no such curve, though single readings can be large or run the other way; note: potency is the fitted concentration of half-maximal effect; % is set by controls: 0 for no effect and ±100 for the full control effect
# Target sequence (P15428 whole entry, looked up): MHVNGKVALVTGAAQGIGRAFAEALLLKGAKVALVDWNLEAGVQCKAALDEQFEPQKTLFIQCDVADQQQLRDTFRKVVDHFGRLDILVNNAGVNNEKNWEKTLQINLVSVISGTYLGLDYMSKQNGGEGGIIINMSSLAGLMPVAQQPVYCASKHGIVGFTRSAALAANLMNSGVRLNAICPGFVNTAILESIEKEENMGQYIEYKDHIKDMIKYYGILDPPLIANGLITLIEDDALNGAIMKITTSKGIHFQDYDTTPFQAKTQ
#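 NADH formation kinetics: reaction with 30 uM PGE2 and 1 mM NAD+ (final), 20 nM enzyme, Tris-HCl pH 8 with Tween 20, after 15 min compound preincubation at room temperature. Fluorescence change, last versus first of five reads.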
# HTT cytoprotect = Huntington cell model cytoprotection by ATP luminescence; PC12 HTT-Q103 induced, cytoprotection, ATP luminescence, 40 h; Potency, µM (titrated, usually from 56.4 µM), without a hit: cytoprotection (ATP increase), most hits filed as activators; 0.14% of 230,000 active; AID 1471; note: potency is the fitted concentration of half-maximal effect; % of control where 0% means no effect; nearly all actives have a fitted effect of over 45% in size
#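 Compounds added alongside 100 nM tebufenozide, which induces toxic Q103 huntingtin exon 1-GFP in stable PC12 cells; surviving cells quantified by luminescent ATP measurement. Medium: phenol red-free DMEM, 5% equine and 5% calf serum.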
# ALDH1A1 block = inhibitors of human aldehyde dehydrogenase 1A1; 7.3% of 220,000 active; Purified ALDH1A1, NADH fluorescence, propionaldehyde substrate; Potency, µM (series often up to 75.3 µM), inactives show at the highest dose activity, negative = inhibition, most hits filed as inhibitors; active = well fitted inhibition curve with a large enough effect, not every such curve was filed as active; inconclusive = small, poorly fitted or top-dose-only effect, or another doubt; inactive = no such curve, though single readings can be large or run the other way;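 note: potency is the fitted concentration of half-maximal effect; plate controls were no enzyme wells and a reference inhibitor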
# HttQ103 aggreg = mutant huntingtin aggregation inhibition. Potency, µM (doses to about 46.1 µM), inactives show top-dose activity change, negative = inhibition, hits mostly inhibitors. PC12 HttQ103-GFP aggregates, Acumen cytometry, 40 h. 1.1% of 220,000 active; note: potency is the fitted concentration of half-maximal effect; % is set by controls: 0 for no effect and ±100 for the full control effect; nearly all actives have a fitted effect of over 60% in size
#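 Aggregates are detected as GFP objects 1–25 µm with signal 6 STDEV over background in lysates of induced PC12 cells. These carry Huntingtin exon 1 with 103 glutamines fused to GFP under an ecdysone promoter; compounds titrated.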
# JMJD2E inh = inhibitors of human JMJD2E histone demethylase; 1.6% of 230,000 active; AID 2147; JMJD2E catalytic domain, FDH-coupled NADH fluorescence (FDH is formaldehyde dehydrogenase); Potency, µM (doses to about 57.1 µM), for the others: top-dose activity change, negative = inhibition, hits mostly inhibitors; active = well fitted inhibition curve with a large enough effect, not every such curve was filed as active; inconclusive = small, poorly fitted or top-dose-only effect, or another doubt; inactive = no such curve, though single readings can be large or run the other way;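 note: potency is the fitted concentration of half-maximal effect; 0% = wells with enzyme and -100% = buffer wells without enzyme; nearly all actives have a fitted effect of over 50% in size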
# CBFb RUNX1 block = inhibitors of human CBF-beta and RUNX1 interaction. Q01196+Q13951. AlphaScreen CBFb-His/RUNX1-biotin binding, biochemical. Potency, µM (highest dose often 59.8 µM), inactives show top-dose activity, negative = inhibition, most hits filed as inhibitors. 230,000 tested, under 10 active; note: % of control where 0% means no effect
#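 Compounds were screened at multiple concentrations against a preformed CBF-beta(His)/RUNX1(biotin) complex (30 nM of each) for 15 min at room temperature, followed by 90 min with nickel and streptavidin beads and AlphaScreen reading.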
# Starred values were filed as active, the others as inactive; ? = inconclusive; / = not tested or not shown; [ ] = remark or other dose. This is a sample that favours compounds with a hit; in the whole collection about 9.8% have one here. Unless noted, calls come from the whole dose curve; as a rule, active = well fitted curve in the direction sought with a large enough effect; inconclusive = small, poorly fitted or top-dose-only effect, or another doubt; inactive = no such curve, though single readings can be large; an effect the other way counts as inactive or inconclusive.
SMILES,HPGD inh,HTT cytoprotect,ALDH1A1 block,HttQ103 aggreg,JMJD2E inh,CBFb RUNX1 block
CCc1cc2c(C)cc(=O)oc2cc1Oc1ncccc1[N+](=O)[O-],/,-0.1%[10 µM],-15.5%,7.4%,4.2%,-15.9%
CCOc1cc(CNc2ccc(S(N)(=O)=O)cc2)cc(Cl)c1OC,-3.0%,/,5.8%,16.7%,-0.2%,-0.4%
Cc1cnc(CNc2nc(-c3c(C)noc3C)nc3ccccc23)cn1,/,-13.8%,0.0%,/,/,/
CCCCOP(=O)(c1ccc(N(C)C)cc1)C(O)c1cccnc1 (configuration not stated),-5.9%,-5.2%,6.7%,6.0%,1.8%,1.3%
O=C(C#Cc1cccc([N+](=O)[O-])c1)c1ccccc1,-15.9%,-113.5%,3.55µM*,?,-4.7%,-8.8%
CCCc1cc2c(=O)c(-c3ccc4c(c3)OCCO4)c(C)oc2cc1OS(C)(=O)=O,-12.2%,1.4%[10 µM],0.355µM*,?,5.0%,6.4%
CCN(CC)S(=O)(=O)c1cccc(NC(=O)COC(=O)/C=C/c2cccs2)c1,/,8.3%[10 µM],/,-0.9%[9.22 µM],-15.8%,-1.8%
O=C(NCc1ccco1)c1ccccc1Br,2µM*,2.9%[0.074 µM],8.8%,?,12.1%,2.1%
Cc1ccc(NC(=O)/C=N/OCC(=O)NCc2ccccc2Cl)cc1,/,22.5%[10 µM],/,-5.3%[9.22 µM],-0.5%,0.3%
CC(C(=O)NCC1CCCO1)c1ccc([N+](=O)[O-])cc1 (configuration not stated),/,-1.6%,5.8%,7.1%,7.3%,-9.2%
CC(C)(C)C(=O)NC1CCN(S(=O)(=O)c2cccc(C(F)(F)F)c2)CC1,/,1.4%[10 µM],4.7%,4.2%,-8.7%,-1.6%
CCOC(=O)c1cccc(NC(=O)Nc2ccc3c(c2)C(=O)OC3)c1,/,0.2%[10 µM],/,-15.3%[9.22 µM],-9.0%,8.9%
O=C(Nc1ccc(Nc2ccccc2)cc1)c1ccc(Br)o1,28.2µM*,-6.1%,4.9%,-16.4%,-13.8%,-25.8%
O=C1C[C@@H]2CCN3C(=O)CCC[C@@H]([C@H]23)[C@@H]1Cc1ccccc1,-1.4%,-8.8%,15.8µM*,/,/,-8.5%[89.1 µM]
CC(C)c1ccc(CN2CCN(C(=O)CCl)CC2)cc1,/,/,0.562µM*,?,-11.9%,16.0%
CSc1ccc(CN(C)CC(=O)NC(C)c2ccccc2)cc1 (configuration not stated),/,-44.1%,?,22.1%,-5.5%,-1.5%
CS(=O)(=O)OCC(O)C(O)COS(C)(=O)=O (configuration not stated),/,-17.7%,/,-10.5%,/,/
CN1/C(=C/C(=S)NC(=O)C2(C)CC2(Cl)Cl)C(C)(C)c2ccccc21 (configuration not stated),/,8.4%,3.98µM*,?,-3.0%,?
CCOC(=O)c1c(NC(=O)CSC(=S)N(C)C)sc(C)c1C,-18.4%,/,25.1µM*,-17.7%,-0.4%,11.9%
O=C(c1ccc([N+](=O)[O-])cc1)N1C=CC(C(F)(F)F)=NCC1,/,-9.1%[10 µM],6.5%,4.9%[9.22 µM],-1.8%,0.1%
Cc1ccc(C(=O)c2no[n+]([O-])c2C(=O)c2ccc(C)cc2)cc1,20µM*,/,0.501µM*,?,-15.6%,6.1%
N#Cc1c(NC(=O)c2ccncc2)sc2c1CCC2,-21.9%,-12.5%[10 µM],10µM*,14.1%,?,-29.7%
CCc1nnc(NC(=O)C2CCN(c3nc(C)cc(C)n3)CC2)s1,/,18.9%,1.7%,-24.6%,-1.1%,0.0%
CCCCCC(=O)NC(=S)Nc1cccc(C(C)=O)c1,14.1µM*,-3.6%[10 µM],?,6.9%,0.2%,14.3%
Clc1ccccc1-c1nnc(-c2ccccc2Cl)o1,15.8µM*,-4.1%[10 µM],-9.0%,0.7%,-2.8%,12.6%
CCc1c2c(nc3cccc(SC)c13)COC2,?,-76.4%,?,/,?,-2.5%
Cc1ccc(C)c2[nH]c(=O)c(CN(CCN3CCOCC3)Cc3nnnn3CC3CCCO3)cc12 (configuration not stated),-15.1%,-14.6%[10 µM],?,7.7%,?,2.4%
